The results in this text go back to PubChem BioAssay (NCI).

The structures appear in SMILES notation. The panel holds about 83,000 compounds, 20% with a hit somewhere; the sample as a whole holds those more often.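 Results are percent growth after 48 hours of single-concentration exposure. 100 means growth as in untreated cells, lower positive values show inhibition; negative values down to -100 show cell death.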 Values without a mark were called inactive. Calls of active or inactive are those of the source. Rule for the calls: active = growth percent below 10; inactive = the rest.

Test systems include NCI-H23 lung; NCI-H226 lung; NCI-H322M lung; HOP-62 NSCLC; NCI-H460 lung; HOP-92 NSCLC; NCI-H522 lung; A549/ATCC NSCLC; 786-0 renal; COLO 205 colon.
Common to all, as to assay: NCI-60 one-dose screen, 48 h (100 = growth as untreated, 0 = no growth, -100 = all killed)
Details in all cases: 10 µM

Regarding `COc1cc(/C=C/C(=O)c2ccc(NC(=O)CN3C(=O)NC(C)(c4ccccc4)C3=O)cc2)cc(OC)c1OC` (stereo not given), the growth in the assay on NCI-H23 lung was 15.6%; in the assay on NCI-H226 lung, 1.44% (active); in the assay with NCI-H322M lung it was 56.5%; in the assay with HOP-62 NSCLC, 33.3%; in the assay with NCI-H460 lung, 2.48% (active); with HOP-92 NSCLC, 85%. Moreover, the growth is 32.8% in the assay with NCI-H522 lung, 18.5% in the assay on A549/ATCC NSCLC, 27.5% in the assay with 786-0 renal and 11.9% with COLO 205 colon.
With `COc1ccc2nc(Cl)c(-c3cc(-c4ccccc4)nc(=O)[nH]3)cc2c1`, the growth in the assay on NCI-H23 lung was 57.9%; in the assay on NCI-H226 lung, 60.8%; with NCI-H322M lung, 78.1%; in the assay on HOP-62 NSCLC, 69.9%; with NCI-H460 lung, 18%; with HOP-92 NSCLC it was 55.2%. Moreover, the growth in the assay with NCI-H522 lung is 66.9%; in the assay with A549/ATCC NSCLC, 77.4%; in the assay on 786-0 renal it was 57.8%; with COLO 205 colon it was 92.9%.
`COc1ccc2[nH]c(O)c(N=NC(=O)COc3ccc(NC(=O)Nc4ccc(Cl)c(Cl)c4)cc3)c2c1`: the growth in the assay with NCI-H23 lung is -80.4% (active); in the assay on NCI-H226 lung, -75.6% (active); in the assay on NCI-H322M lung, 16.6%; with HOP-62 NSCLC, -36% (active); in the assay on NCI-H460 lung it was 15.5%; in the assay on HOP-92 NSCLC, -47.4% (active). In addition, the growth was -90% (active) in the assay on NCI-H522 lung, -54.5% (active) with A549/ATCC NSCLC, -33.2% (active) in the assay with 786-0 renal and -49.3% (active) in the assay with COLO 205 colon.
Consider `Cc1ccc(NC(=O)c2ccc(-n3c(=O)[nH]c4ccccc4c3=O)cc2)cc1`, for which the growth with NCI-H23 lung was 88.2%; in the assay with NCI-H226 lung, 61%; in the assay with NCI-H322M lung, 99.9%; in the assay on HOP-62 NSCLC it was 82%; in the assay on NCI-H460 lung it was 86.3%; with HOP-92 NSCLC, 36.5%. Also, the growth in the assay on NCI-H522 lung is 13.8%; in the assay with A549/ATCC NSCLC it was 113%; with 786-0 renal it was 36.7%; in the assay with COLO 205 colon it was 109%.
As to `CN1C(=O)N(C)C2SC(N/N=C/C=C/c3ccccc3)=NC21` (stereo not given), the growth in the assay with NCI-H23 lung was 84.9%; in the assay with NCI-H226 lung, 79.3%; with NCI-H322M lung, 93.9%; in the assay with HOP-62 NSCLC it was 85.9%; in the assay on NCI-H460 lung, 94.5%; in the assay on HOP-92 NSCLC it was 97.9%. Moreover, the growth in the assay on NCI-H522 lung is 56.1%; with A549/ATCC NSCLC, 87.5%; with 786-0 renal, 73.9%; in the assay with COLO 205 colon, 122%.
`O=C1Nc2ccc(F)cc2/C1=C/c1cccc(OCc2ccccn2)c1`: the growth in the assay with NCI-H23 lung is 58.3%; in the assay with NCI-H226 lung, 49.9%; in the assay with NCI-H322M lung, 77%; in the assay with HOP-62 NSCLC, 78.9%; in the assay with NCI-H460 lung it was 36.5%; in the assay on HOP-92 NSCLC it was 26.5%. The growth with NCI-H522 lung was -14.1% (active); in the assay on A549/ATCC NSCLC it was 77.4%; in the assay with 786-0 renal, 56%; in the assay with COLO 205 colon it was 98.8%.
With `O=C(c1ccc(Cl)cc1)C1[C@H](c2ccc(Br)cc2)[C@@H](c2ccccc2)NC12C(=O)Nc1ccc(Cl)cc12` (stereo not given in full), the growth in the assay on NCI-H23 lung is -83.6% (active); in the assay with NCI-H226 lung, -85.6% (active); with NCI-H322M lung, -28.6% (active); in the assay on HOP-62 NSCLC it was -73.4% (active); in the assay on NCI-H460 lung it was -63% (active); in the assay on HOP-92 NSCLC it was -69.2% (active). The growth with NCI-H522 lung is -79.5% (active); with A549/ATCC NSCLC it was -44% (active); in the assay with 786-0 renal, -68% (active); in the assay on COLO 205 colon, -87.7% (active).
Regarding `Cc1ccc(C(=O)Nc2ccc(-n3c(C)nc4c(cnn4-c4ccccc4)c3=O)cc2)cc1`, the growth in the assay on NCI-H23 lung is 53.6%; with NCI-H226 lung it was 54.8%; with NCI-H322M lung it was 87.3%; with HOP-62 NSCLC, 78.8%; in the assay with NCI-H460 lung it was 75.4%; in the assay on HOP-92 NSCLC, 93.3%. Besides, the growth with NCI-H522 lung was 71.2%; in the assay on A549/ATCC NSCLC, 65.8%; with 786-0 renal, 86.1%; with COLO 205 colon, 77.4%.
Take `O=C1Nc2ccc(F)cc2/C1=C/c1cccc(OCc2ccccc2)c1`: the growth in the assay on NCI-H23 lung was 24.8%; in the assay on NCI-H226 lung, 35.3%; in the assay with NCI-H322M lung it was 47.6%; in the assay on HOP-62 NSCLC it was 48.4%; with NCI-H460 lung it was 7.06% (active); with HOP-92 NSCLC it was 18.8%. For the same molecule, the growth in the assay on NCI-H522 lung was 5.02% (active); in the assay with A549/ATCC NSCLC, 41.8%; in the assay with 786-0 renal, 33.7%; with COLO 205 colon it was 34.1%.
In the case of `CN1CCCN(Cc2ccc(C(=O)Nc3cccc(Nc4ccc5c(O)cccc5n4)c3)cc2C(F)(F)F)CC1`, the growth in the assay with NCI-H23 lung was -82.1% (active); in the assay with NCI-H226 lung, 57.4%; in the assay with NCI-H322M lung it was -72.1% (active); with HOP-62 NSCLC it was -69.8% (active); with NCI-H460 lung, -85.3% (active); in the assay on HOP-92 NSCLC, -51.5% (active). Further, the growth in the assay with NCI-H522 lung was -83.4% (active); in the assay with A549/ATCC NSCLC, -61.4% (active); in the assay on 786-0 renal, -74.8% (active); with COLO 205 colon, -64.4% (active).
Consider `Cc1ccc(-c2cc(-c3cc4ccccc4nc3Cl)[nH]c(=O)n2)cc1`, for which the growth was 10.1% in the assay with NCI-H23 lung; -8.6% (active) in the assay with NCI-H226 lung; 32.1% in the assay on NCI-H322M lung; -9.15% (active) with HOP-62 NSCLC; 0.523% (active) in the assay on NCI-H460 lung; 5.62% (active) in the assay with HOP-92 NSCLC. Besides, the growth with NCI-H522 lung is -11.7% (active); in the assay on A549/ATCC NSCLC, 35.5%; with 786-0 renal, -22.6% (active); with COLO 205 colon, 24.7%.
`Cc1ccc(C(C)C)cc1NC(=O)c1ccccc1N(C)C`: the growth in the assay with NCI-H23 lung was 82.4%; with NCI-H226 lung, 99.3%; with NCI-H322M lung, 82.7%; in the assay with HOP-62 NSCLC it was 97.1%; in the assay on NCI-H460 lung it was 102%; in the assay on HOP-92 NSCLC, 73.8%. Also, the growth is 78.3% in the assay with NCI-H522 lung, 82.2% in the assay on A549/ATCC NSCLC, 81.7% in the assay with 786-0 renal and 105% in the assay with COLO 205 colon.
